Sensor-assay potency score (higher = more potent) data for 40 sequences are collected here from the OligoGym collection.
Further: reference of the scale not given here.

The target in one assay is CDC42SE1. Nature of the assay: pooled miR-30 sensor sort-seq; sequence = guide strand. The conditions noted are these: shRNA.
As to TTTCTCTACCACACAGCAGCCC, the sensor-assay potency score (higher = more potent) is -0.51.

TCATCTGCTCCTGAACTGCACC had a sensor-assay potency score (higher = more potent) of -1.23.

For the sequence ATCATGGTCCGGTCAATCCGTC, the sensor-assay potency score (higher = more potent) is -1.39.

TGCTCCATGGCCTATCTCGGTT: the sensor-assay potency score (higher = more potent) is -1.52.

ATCTCATCTGCTCCTGAACTGC gave a sensor-assay potency score (higher = more potent) of -1.52.

On to TTGCTCCATGGCCTATCTCGGT, for which the sensor-assay potency score (higher = more potent) was -1.82.

Turning to TTCTCTTCTTCTTCGGCTGGGG, the sensor-assay potency score (higher = more potent) is -0.102.

Sequence TCATGGCAAGTCCATCTCCGGC came in with a sensor-assay potency score (higher = more potent) of -1.88.

Take TGGGGTTTCTCTACCACACAGC: the sensor-assay potency score (higher = more potent) was -1.01.

In the next assay the target is CDCA7L. The assay is described as above. The conditions noted are these: shRNA.
Turning to TTCGGTGATATCCTCCACTGGC, the sensor-assay potency score (higher = more potent) turned out to be 0.00353.

In turn, TAGTGAGTCAAAACTATCGCAG gave a sensor-assay potency score (higher = more potent) of -0.978.

TTTTCTAAGTCCTCTTCGGTGA came in with a sensor-assay potency score (higher = more potent) of 0.0411.

Sequence TATACGGTGACGTCGTCTGTAC yielded a sensor-assay potency score (higher = more potent) of -0.513.

Turning to TATCATAGATTTTATCTCGAAC, the sensor-assay potency score (higher = more potent) is -0.423.

AAACTCTTCATCATCACTGGGG: the sensor-assay potency score (higher = more potent) is 0.515.

For the sequence TAAAAATTCTTCTTAGCTCTTC, the sensor-assay potency score (higher = more potent) amounted to 0.664.

With TAGCCTTATCTTCTTCTTCATC, the sensor-assay potency score (higher = more potent) is -1.31.

Turning to TCGCACACCACAGCAACCCTGG, the sensor-assay potency score (higher = more potent) is -0.788.

Turning to TTCTGTATAAAAACACAACTGT, the sensor-assay potency score (higher = more potent) was -0.22.

The sequence TAGACCTGCTTCTTCTAGGGGT came in with a sensor-assay potency score (higher = more potent) of 0.0946.

A further assay addresses CDCA8. The description is as above. Particulars: shRNA.
With TTCATCTACCTGTATTACCTTT, the sensor-assay potency score (higher = more potent) was -0.507.

For TTTGCTGTCAGCAAGAGGGCTG, the sensor-assay potency score (higher = more potent) is -0.00778.

TTCACGGTCGAAGTCTTTCAGA had a sensor-assay potency score (higher = more potent) of -1.11.

Sequence TATCTGAGCCTAAACCTCCCGG had a sensor-assay potency score (higher = more potent) of -0.819.

The sequence TAAACATAAAACACTGCTCCAC yielded a sensor-assay potency score (higher = more potent) of -0.305.

Regarding TTGGTCTTCAGTAAACAGGGAT, the sensor-assay potency score (higher = more potent) was -0.3.

As for TTCGTATTTCCACTTCACGGTC, the sensor-assay potency score (higher = more potent) is -0.813.

TATCATTTCATCTACCTGTATT registered a sensor-assay potency score (higher = more potent) of -1.16.

On to TTGCTTGATTCGTATTTCCACT, for which the sensor-assay potency score (higher = more potent) is -0.831.

For the sequence TCTACCTGTATTACCTTTCGTG, the sensor-assay potency score (higher = more potent) was -0.22.

As for TTACCTTTCGTGTTTTGGCAGA, the sensor-assay potency score (higher = more potent) was -0.552.

A further assay has as its target CDH19. The assay is described as above. Particulars: shRNA.
On to ATCAGTATTAGCTTCTTCGAGC, for which the sensor-assay potency score (higher = more potent) is -1.26.

As to TTATCTATGATTGTAAAACTTG, the sensor-assay potency score (higher = more potent) was -0.902.

The sequence TAACTTTTGCTCTAATACCGTA returned a sensor-assay potency score (higher = more potent) of -0.771.

In turn, TTGTTCCAGACAACGCTCCTGG had a sensor-assay potency score (higher = more potent) of -0.175.

Sequence TTCATTGTCATTGATATCCGAA displayed a sensor-assay potency score (higher = more potent) of 0.271.

In turn, TAGTCTGAATTACCTGACCAGA had a sensor-assay potency score (higher = more potent) of -1.28.

Turning to TATTGGAATATATTCTCTCTGA, the sensor-assay potency score (higher = more potent) is -0.596.

Consider TACTTGTAGTGATTGTACCATT, for which the sensor-assay potency score (higher = more potent) was -0.931.

TTTCTCAGGAAATAGAATCTGT came in with a sensor-assay potency score (higher = more potent) of 0.0652.
